Source: the supplement of paper PMC6555819

Key:
Assay in all cases: PBM binding z-score (relative to random genomic background probes); higher = stronger binding; sequences stand for … in GC…GCGATTGACAGCGTAGAATGAAGG
[1] = tested on: FXR:RXRa (NR concentration 270 nM, RXRa partner concentration 90 nM)
Method in brief: (§1)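 The probes on custom Agilent 4×180K protein-binding microarrays were double-stranded, with 34-nt variable regions bearing direct-repeat seeds, single-nucleotide variants, half-site ablations and random human genomic background sequences. Incubation lasted 1 h with ligand-free nuclear receptor dimers in PBS pH 7.4, 2% milk, 0.02% Triton X-100, 1 mM DTT, 0.2 mg/mL BSA and 0.4 mg/ml salmon testes DNA. Antibodies against each partner (one per run) detected bound dimers, and fluorescence scans were regression-normalized. Binding z-scores take the random background probes as reference.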

[2] = tested on: LXRa:RXRa (NR concentration 270 nM, RXRa partner concentration 90 nM)
Method in brief: as §1

[3] = tested on: LXRa homodimer (NR concentration 270 nM)
Method in brief: as §1

[4] = tested on: LXRb:RXRa (NR concentration 270 nM, RXRa partner concentration 90 nM)
Method in brief: as §1

[5] = tested on: LXRb homodimer (NR concentration 270 nM)
Method in brief: as §1

[6] = tested on: PPARa:RXRa (NR concentration 270 nM, RXRa partner concentration 90 nM)
Method in brief: as §1

[7] = tested on: PPARg:RXRa (NR concentration 180 nM, RXRa partner concentration 90 nM)
Method in brief: as §1

[8] = tested on: PPARg:RXRa 270nM:90nM, anti-RXR (NR concentration 270 nM, RXRa partner concentration 90 nM)
Method in brief: as §1

[9] = tested on: PPARg:RXRa 30nM:10nM, anti-RXR (NR concentration 30 nM, RXRa partner concentration 10 nM)
Method in brief: as §1

[10] = tested on: PPARg:RXRa 90nM:30nM, anti-RXR (NR concentration 90 nM, RXRa partner concentration 30 nM)
Method in brief: as §1

Sequence	PBM binding z-score [1]	PBM binding z-score [2]	PBM binding z-score [3]	PBM binding z-score [4]	PBM binding z-score [5]	PBM binding z-score [6]	PBM binding z-score [7]	PBM binding z-score [8]	PBM binding z-score [9]	PBM binding z-score [10]
ACTATTAGTTGAGACGAGGGGAACCGATAGGTTG	0.227	-0.0882	-0.278	-0.282	0.604	-0.0604	0.569	-0.00558	0.211	0.143
CCGACTGGTGCAAGGTTACCATAACGCACAGCCA	-0.035	0.459	-0.262	0.654	-1.22	0.831	0.89	0.462	-0.236	0.039
AGAACGAGGGCAATGAGTTGAAAGCACGGGTGGC	0.345	0.43	-0.528	-0.0192	-0.804	1.57	1.36	1.21	-0.135	0.569
CCTTACGGGTCAATGTTATAGCACGGGTGGTACG	4.09	2.96	0.175	2.61	0.428	3.96	3	3.22	1.1	2.16
CCAGACAGGTGAAGGGTAACTCAGTCTGGTACGC	-0.0331	0.00398	-0.524	0.172	-0.582	1.76	2.98	3.63	1.6	3.42
CGAACGAGGGCCTGAGTTGATAGCAAATGCCGAT	-0.571	-0.754	-0.624	-0.612	-0.92	-0.663	0.336	-0.582	-0.305	-0.468
GCTAGCAGGCCATTTGGGTCGCTCAATGACGGGC	-0.655	-0.842	-0.846	-1.04	-1.24	-0.407	-0.08	-0.417	-0.944	-0.61
CTCGAAAGGACGGTTGAGGTGAGTATACGGATAA	0.507	-0.351	-0.439	-0.303	-0.832	0.0414	0.232	-0.0748	0.0534	-0.244
AGAATGAGGTTATACGTAGATCAGGCAAGAAAGT	1.83	1.82	-0.142	1.29	-0.0449	3.31	1.97	2.21	0.758	1.71
TCTATTAGTTGAAGGGCTACCGACGAGTCCGTTT	0.932	0.924	0.312	0.431	0.511	0.594	-0.151	2.01	3.62	2.96
ATCTTTAGGTAAAAGTTCAGTGAATCCCGAGGAT	0.829	1.33	1.14	0.973	1.01	4.03	6.36	7.35	6.09	7.91
ATCTCTAGGTAAGACTCAGTTTAGTGAAGAACGC	0.613	0.734	0.489	0.362	0.843	-0.0694	0.158	0.112	0.213	0.579
CCTAGCAGGGCAATCTGGGTCACTCAAGGCTTGA	0.679	2.4	-0.398	0.85	-0.611	2.99	2.72	2.62	0.319	1.75
CGTCAAAGTTCAAGGTACCGTAACAGAAAGCAGC	6.16	5.65	3.11	3.48	0.91	4.61	4	4.81	1.82	3.9
CGTTACGGGTCACTGACAGGTTATAGCATTTGGA	5.82	4.13	0.216	3.8	-0.201	5.54	4.6	4.21	1.79	3.39
CTACCAAGATGAACAAGGTCGTTGATTACTATTC	0.828	0.783	0.9	1.49	0.267	1.09	0.228	0.135	-0.0206	0.314
CCGACTGGGGCAAAGGTTATCATACTCAGTACGA	1.81	1.66	0.176	1.87	-1.04	5.54	10.5	9.03	8.6	9.34
CATTACGGGTCACTCCAGGTTATAGCATCGGAGT	5.62	7.54	4.42	5.55	1.54	4.96	4.53	4.77	1.56	3.53
TCGAGTAGGTTAAGGGCATTCAGAATGGCGTCGA	0.969	1.02	-0.302	0.27	-1.02	1.75	1.68	2.85	1.35	2.37
TCTTGTCGATCAAAGGTTAAGAAAGCCGAAGCCT	1.41	1.95	0.175	1.9	0.245	3.76	5.79	6.32	5.47	6.64
TCTTGTAGATCAATAGAGGTTAAGAACGTGCGCT	0.948	2.59	0.355	1.46	-0.115	1.92	0.397	1.66	2.84	2.58
CCTTACGGGTCAAGGTTATTGCACGGGTGGTACG	5.1	3.67	0.262	2.96	0.000433	4.77	4.52	4.63	2.03	3.46
AGTCAAAGATCACTAGGTAACGTAAGATTCAGCT	-0.239	0.0788	-0.206	0.152	-0.329	1.52	2.34	2.95	0.876	2.3
CCTACTGTGCCACGAAAGGTCATTGATTCAGTGA	3.98	5.43	5.47	4.73	1.31	4.62	3.72	4.36	2	3.59
